“And” between values parts separate entries of the source, which are not always exact repeats. Identical values can stand only once. Records with an inconclusive call do not appear. Where a call stands in place of a potency, no number is given. The source made the active and inactive calls. Unless noted, calls follow the shape of the dose curve; as a rule, active = well fitted curve in the direction sought with a large enough effect; inconclusive = small, poorly fitted or top-dose-only effect, or another doubt; inactive = no such curve, though single readings can be large; an effect the other way counts as inactive or inconclusive.
Experiments:
[1] = target: alpha-glucosidase (Oryza sativa, rice) (UniProt Q653V4); test: Counterscreen for Glucocerebrosidase Inhibitors: qHTS Assay for Rice alpha-Glucosidase at pH 5.0 (AID 997)
Method in brief: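 Endpoint fluorogenic assay at pH 5.0: compounds (0.7 nM to 77 uM) titrated against 4 nM rice enzyme and 400 uM 4-MU-alpha-glucoside for 20 min at room temperature; NaOH/glycine stop, read ex 365/em 440 nm, Hill-fitted AC50.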

[2] = Validation of Assay for Modulators of Lamin A Splicing (AID 1459; active = well fitted curve in the direction sought with a large enough effect in the signal ratio; the % refers to the signal ratio;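 also: cells exposed to compound for two days before reading; ratio rise marks activators and ratio drop marks inhibitors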)
Method in brief: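 Splicing correction is reported by an EGFP-containing lamin A minigene in stably transfected S3 HeLa cells, while DsRed2 controls for viability and nonspecific signal. Cells are exposed to compounds for 48 hrs before the GFP over RFP ratio is taken.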

[3] = qHTS Assay for Lipid Storage Modulators (AID 1519; calls by dose curve); conditions: Drosophila S3 cells, BODIPY lipid droplet/cell ratio, laser cytometry, cells loaded with oleic acid; for activity change, negative = inhibition: at 57.5 µM (top of the series)
Method in brief: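 Cells seeded at 5,000 per well were treated with compounds over a concentration series and loaded with oleic acid (400 uM, as added). Lipid droplet fluorescence (488 nm excitation, 500-530 nm channel) was read by laser-scanning cytometry and normalized to 20 uM Triacsin C.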

[4] = target: DNA repair nuclease/redox regulator APEX1 (Homo sapiens) (UniProt P27695); test: qHTS Validation Assay for Inhibitors of the Human Apurinic/apyrimidinic Endonuclease 1 (APE1) (AID 1705; also: potency is read from the fitted curve at half-maximal effect;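 as to activity change, negative = inhibition: TAMRA fluorescence gain over two minutes as APE1 cuts a quenched THF abasic duplex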)
Sequence of DNA repair nuclease/redox regulator APEX1 (Homo sapiens) (P27695 whole entry, looked up): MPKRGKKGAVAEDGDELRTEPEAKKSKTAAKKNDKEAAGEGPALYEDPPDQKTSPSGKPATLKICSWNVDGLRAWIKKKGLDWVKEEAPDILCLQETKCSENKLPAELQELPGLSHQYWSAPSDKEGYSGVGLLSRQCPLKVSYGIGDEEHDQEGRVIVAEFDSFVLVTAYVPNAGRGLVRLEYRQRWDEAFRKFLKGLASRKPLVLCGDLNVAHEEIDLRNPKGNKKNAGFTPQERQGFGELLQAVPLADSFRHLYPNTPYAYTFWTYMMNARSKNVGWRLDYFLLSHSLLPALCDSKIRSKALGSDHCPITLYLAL
Method in brief: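 Endonuclease activity of human APE1 is followed as dequenching when the enzyme incises a tetrahydrofuran abasic site in a short duplex labelled 5'-TAMRA/3'-BHQ-2 (50 nM final), after 15 min enzyme–compound preincubation at room temperature.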

[5] = Counterscreen for APE1 Inhibitors: Fluorescent Dye Displacement Validation Assay (AID 1707); also: potency is read from the fitted curve at half-maximal effect
Method in brief: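 Reaction mixture of 250 nM Thiazole Orange and 50 nM double-stranded abasic-site DNA was dispensed, compounds were pin-transferred, and fluorescence was read at endpoint (480 nm ex, 540 nm em). Reduced fluorescence indicated dye displacement by DNA binding.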

[6] = qHTS for differential inhibitors of proliferation of Plasmodium falciparum line 7G8 (AID 1815);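 also: parasite growth measured after three days of incubation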; also: potency is read from the fitted curve at half-maximal effect
[7] = qHTS for differential inhibitors of proliferation of Plasmodium falciparum line GB4 (AID 1816); conditions: Potency: Plasmodium falciparum GB4 proliferation inhibition;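 also: parasite growth measured after 72 h incubation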; also: potency is read from the fitted curve at half-maximal effect
[8] = qHTS for differential inhibitors of proliferation of Plasmodium falciparum line 3D7 (AID 1876); also: potency is read from the fitted curve at half-maximal effect
[9] = target: Endonuclease 4 (Escherichia coli (strain K12)) (UniProt P0A6C1); test: Counterscreen for APE1 Inhibitors: qHTS Validation Assay for Inhibitors of Endonuclease IV (AID 1708); also: potency is read from the fitted curve at half-maximal effect
Method in brief: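 The reaction buffer contained 50 mM Tris-HCl pH 7.5, 50 mM NaCl, 2 mM MgCl2, 1 mM DTT and 0.01% Tween-20. Incision of a 50 nM fluorophore/quencher THF substrate by 2 nM enzyme was measured kinetically.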

[10] = measured here: cell count channel max response
[11] = measured here: lipid channel max response

Structure (SMILES) | outcome [1] | outcome [2] | activity change, negative = inhibition [3] | max response [3, 10] | max response [3, 11] | Potency [4] | Potency [5] | Potency [6] | Potency [7] | Potency [8] | Potency [9]
CNc1cc(NS(=O)(=O)c2ccc(N)cc2)nc(NC)n1 | inactive | inactive | 0.422% (inactive) | -14.7% | -14.3% | inactive | inactive | inactive | inactive | inactive | 
N[C@@H](CS(=O)O)C(=O)O | inactive | inactive | 4.63% (inactive) and 1.31% (inactive) | 10.5% and -12.6% | 17.1% and -9.76% |  | inactive | inactive | inactive | inactive | inactive
NC(N)=NC(N)=Nc1ccccc1 | inactive | inactive | -1.27% (inactive) and 5.81% (inactive) | 10.6% and 8.56% | 10.2% and 16.5% | inactive | inactive | inactive |  |  | inactive
NS(=O)(=O)c1cccc2c1c([N+](=O)[O-])cc1nc(O)c(O)nc12 | inactive | inactive | -1.05% (inactive) and 1.23% (inactive) | -22.6% and 10.1% | -22.6% and 7.26% | inactive | inactive |  |  | inactive | inactive
O=C(O)/C(=C/c1c(C(=O)O)[nH]c2cc(Cl)cc(Cl)c12)c1ccccc1 | inactive | inactive | 0.679% (inactive) | -8.09% | -9.3% | inactive | inactive |  |  | inactive | inactive
Oc1cc(O)c2c(c1)O[C@H](c1ccc(O)c(O)c1)[C@@H](O)C2 |  | inactive | 1.15% (inactive) | -12.7% | -13.1% |  | inactive | inactive | inactive | inactive | inactive
CCCC[C@@]1(C2CCCC2)Cc2cc(OCC(=O)O)c(Cl)c(Cl)c2C1=O |  | inactive | -1.19% (inactive) | -23.6% | -27% | inactive | inactive | 8.91 µM (active) | 12.6 µM (active) |  | 
COCc1nc2c([nH]1)c(=O)n(C)c(=O)n2CC(C)C | inactive | inactive | 1.67% (inactive) | -19.5% | -18.2% | inactive | inactive | inactive | inactive | inactive | inactive
CCN(CC)CCCCCCCCOC(=O)c1cc(OC)c(OC)c(OC)c1 | inactive | inactive | 0.792% (inactive) | 8.64% | 11.3% | inactive | inactive | 7.08 µM (active) |  | 5.62 µM (active) | inactive
Cc1nc(N=Nc2ccc(C(=O)O)cc2)c(COP(=O)(O)O)c(C=O)c1O | inactive | inactive | -0.137% (inactive) | -21.8% | -20.3% | inactive | inactive | inactive | inactive | inactive | 
NC(N)=NC(N)=Nc1cccc(Cl)c1 | inactive | inactive | 3.33% (inactive) and -0.622% (inactive) | 13.6% and -27.3% | 18.7% and -27.9% | inactive | inactive |  |  | 11.2 µM (active) | inactive
OC[C@H]1NC[C@@H](O)[C@@H]1O |  | inactive |  |  |  | inactive | inactive | inactive | inactive | inactive | inactive
O=C(O)/C=C/c1cnc[nH]1 |  | inactive |  |  |  | inactive | inactive | inactive | inactive | inactive | inactive
O=c1[nH]c(=O)c2nc3ccccc3nc2[nH]1 | inactive | inactive | -0.305% (inactive) | -11.1% | -9.17% |  |  |  | inactive |  | inactive
Cn1c(=O)[nH]c2ncn(C)c2c1=O | inactive | inactive | 0.383% (inactive) | 10.7% | 12.8% |  |  | inactive | inactive | inactive | 
O=c1onc2cnc3ccccc3n12 | inactive | inactive | 0.198% (inactive) | 54.3% | 54.9% |  | inactive |  |  |  | inactive
c1ccc(C2CN3CCSC3=N2)cc1 (stereo unspecified) |  | inactive | 7.49% (inactive) | 0.909% | 10.3% |  | inactive | inactive |  | inactive | 
N[C@H](C(=O)O)[C@H]1C[C@@H]1C(=O)O |  | inactive |  |  |  | 39.8 µM (active) | inactive | inactive | inactive | inactive | inactive
Nc1ccc(-c2nc3ccc(-c4nc5ccc(N)cc5[nH]4)cc3[nH]2)cc1 | inactive | inactive | -0.707% (inactive) | -29.1% | -26.6% |  | 25.1 µM (active) | 0.794 µM (active) | 0.891 µM (active) | 0.355 µM (active) | 22.4 µM (active)
NC1(C(=O)O)CCc2cc(C(=O)O)ccc21 (stereo unspecified) |  | inactive |  |  |  | inactive | inactive | inactive | inactive | inactive | inactive
C=CCN1CCc2c(cc(O)c(O)c2Br)[C@@H](c2ccccc2)C1 |  | inactive |  |  |  | inactive | inactive | 5.01 µM (active) | 5.01 µM (active) | 7.08 µM (active) | inactive
Nc1ccc(CCNc2ncnc3c2ncn3C2OC(CO)C(O)C2O)cc1 (stereo unspecified) |  | inactive |  |  |  | inactive | inactive |  |  |  | inactive
NCC(O)c1ccc(O)c(O)c1 (stereo unspecified) |  | inactive |  |  |  | inactive | inactive |  |  |  | inactive
O=C(O)c1cc2cc(F)ccc2[nH]1 | inactive | inactive | 8.59% (inactive) and -0.743% (inactive) | 14.4% and 31% | 24.2% and 29.2% |  |  |  |  | inactive | inactive
NCCNS(=O)(=O)c1cccc2c(Cl)cccc12 | inactive | inactive | -0.563% (inactive) | -2.01% | -12.2% |  | inactive | 7.08 µM (active) | 8.91 µM (active) | 12.6 µM (active) | 
CCCCCCCCCC[Si](C)(C)CCC(=O)NC(Cc1ccc(C)cc1)c1ccccc1 (stereo unspecified) |  | inactive |  |  |  | inactive | inactive |  |  |  | inactive

Reference: PubChem BioAssay (NCATS)
